Data from PubChem BioAssay (Tox21).
Inconclusive results are not listed. Calls of active or inactive are those of the source. Calls follow the shape of the full dose curve.

What follows are compounds tested against D(2) dopamine receptor (Homo sapiens) (UniProt P14416) (assay: Dopamine D2 receptor (DRD2) small molecule agonists, cell-based qHTS assay (AID 1963594; also: nearly all actives have a fitted effect of over 35% in size)). Details: HEK293-DRD2 cAMP HTRF, agonist mode, 30 min; series mostly up to 92.4 µM; activation: at the top concentration.
Excerpt: National Center for Advancing Translational Sciences [NCATS]
Division of Preclinical Innovation [DPI]
U.S. Environmental Protection Agency [EPA]
National Institutes of Environmental Health Sciences [NIEHS]
National Toxicology Program [NTP]
U.S. Food and Drug Administration [FDA]
DRD2 is the D2 subtype of the dopamine receptor, which is coupled to Gi subtype of G protein-coupled receptor. This G protein-coupled receptor inhibits adenylyl cyclase activity. The DRD2-HEK293 cell line stably expressing D2 dopamine receptor can be used for screening agonists and antagonists of interactions between D2 and its ligands. The Hek293-DRD2 cAMP assay is based on HTRF technology. It measures changes of cAMP accumulation in response to Gi coupled GPCR activation or inhibition.
Tox21 Assay Protocol Summary:
DRD2-Hek293 cells were dispensed at 600 cells/3uL/well in 1536-well white plates using a Multidrop Dispenser. After the assay plates were incubated at a 37 C/5% CO2 incubator for 24 h, 1 uL of Ro20-1724 at final concentration of 0.1 mM was transferred to the assay plate by a Flying Reagent Dispenser. Following Ro20-1724 addition, 23 nL of compound dissolved in DMSO, positive controls or DMSO only was added to the assay plates via Wako pintool station. The assay plates were incubated at room temperature for 10 min. Next, 1 uL of NKH477 at 200nM was added into the plates. After the assay plates were incubated at room temperature for an additional 30 min, 2.5 ul/well of cAMP-d2 and 2.5 ul/well of anti-cAMP-cryptate were added respectively into the assay plates using a Flying Reagent Dispenser. The plates were incubated at room temperature for 1 h. The fluorescence intensity in the plates was measured at 340 nm excitation and 665 & 620 nm emission by an Envision plate reader.
% is scaled to controls: 0 for no effect and ±100 for the full control effect.

D(2) dopamine receptor (Homo sapiens), sequence (P14416 whole entry, looked up): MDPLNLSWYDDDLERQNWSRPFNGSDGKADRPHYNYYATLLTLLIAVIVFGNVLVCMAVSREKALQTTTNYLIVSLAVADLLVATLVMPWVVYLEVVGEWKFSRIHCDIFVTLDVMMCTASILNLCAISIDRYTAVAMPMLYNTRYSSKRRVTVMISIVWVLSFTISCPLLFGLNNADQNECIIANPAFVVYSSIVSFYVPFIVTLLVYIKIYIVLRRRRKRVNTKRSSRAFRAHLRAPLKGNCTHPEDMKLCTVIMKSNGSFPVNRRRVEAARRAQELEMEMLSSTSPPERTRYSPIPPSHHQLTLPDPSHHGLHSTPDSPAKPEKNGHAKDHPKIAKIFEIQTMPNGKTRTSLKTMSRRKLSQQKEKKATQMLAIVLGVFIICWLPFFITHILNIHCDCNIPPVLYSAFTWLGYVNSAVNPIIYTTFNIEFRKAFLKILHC

Row | Structure (SMILES) | activation | Potency
1 | C=CCOC(=O)COCCC(C)C | -0.862% (inactive) | –
2 | CN(C)C(=O)COC(=O)Cc1ccc(OC(=O)c2ccc(N=C(N)N)cc2)cc1 | 0.17% [at 42.5 µM] (inactive) | –
3 | CCc1ccc(C)cc1 | -2.06% (inactive) | –
4 | COc1nc(C)nc(Cl)c1NC1=NCCN1 | 14.1% [at 42.5 µM] (inactive) | –
5 | O=C(CCCN1CC=C(n2c(=O)[nH]c3ccccc32)CC1)c1ccc(F)cc1 | -2.35% [at 42.5 µM] (inactive) | –
6 | CCCCCCNC(=O)n1cc(F)c(=O)[nH]c1=O | -0.119% [at 42.5 µM] (inactive) | –
7 | CC(C)COC(=O)CCCCC(=O)OCC(C)C | -12.5% (inactive) | –
8 | CNc1ncnc2nc[nH]c12 | -6.11% (inactive) | –
9 | Cc1c(NC(=O)c2cccnc2)c(=O)n(-c2ccccc2)n1C | 12.8% [at 42.5 µM] (inactive) | –
10 | N[C@@H](CCC(=O)O)C(=O)O | 7.67% (inactive) | –
11 | CCC1(C)CC(=O)NC1=O (stereo not given) | 8.93% [at 42.5 µM] (inactive) | –
12 | CCOC(=O)/C=C(C)/C=C/C=C(C)/C=C/c1c(C)cc(OC)c(C)c1C | -0.296% [at 42.5 µM] (inactive) | –
13 | CC(C)CCC(=O)CCC(C)C | 9.44% (inactive) | –
14 | COc1ccc(/C=N/NC(=O)c2ccncc2)cc1OC | 1.54% [at 42.5 µM] (inactive) | –
15 | COc1cc(Cc2cnc(N)nc2N)cc(OC)c1OC | – | inactive
16 | CCOC(=O)CC(O)(CC(=O)OCC)C(=O)OCC | -19.4% (inactive) | –
17 | CCCCCCCCC(CO)CCCCCC (stereo not given) | 0.398% (inactive) | –
18 | CNCCC(Oc1ccc(C(F)(F)F)cc1)c1ccccc1 (stereo not given) | – | inactive
19 | O=C(Cl)c1ccc([N+](=O)[O-])cc1 | -2.78% (inactive) | –
20 | Cc1cccc(O)c1N | -1.95% (inactive) | –

Row | Structure (SMILES) | activation | Potency
21 | Cc1oc2c(NC(=O)c3c(Cl)cccc3Cl)cccc2c1C(C)(C)O | 0.0821% (inactive) | –
22 | O=C1CCCC(=O)O1 | -1.03% (inactive) | –
23 | CCCCC(CC)COP(=O)(O)O (stereo not given) | -3.85% (inactive) | –
24 | Cc1cccc(C)c1NC(=O)C(C)N (stereo not given) | -6.05% [at 42.5 µM] (inactive) | –
25 | CC(C)(CO)[C@@H](O)C(=O)NCCCO | 11.9% [at 42.5 µM] (inactive) | –
26 | Cc1ccc(Cl)c(N)c1Cl | -0.654% (inactive) | –
27 | C[C@@H]1C[C@H]2O[C@@]3(O[C@@H]2C(C)(C)O)[C@H](O)[C@@]2(C)[C@@H]4CC[C@H]5C(C)(C)[C@@H](O[C@@H]6OC[C@@H](O)[C@H](O)[C@H]6O)CC[C@@]56C[C@@]46CC[C@]2(C)[C@@H]13 | 0.0357% [at 42.5 µM] (inactive) | –
28 | O=CN(CCO)CCO | -0.113% (inactive) | –
29 | NC(N)=NN=C(/C=C/c1ccc([N+](=O)[O-])o1)/C=C/c1ccc([N+](=O)[O-])o1 | 3.37% [at 42.5 µM] (inactive) | –
30 | CCCOCC(C)OCC(C)O (stereo not given) | 0.252% (inactive) | –
31 | CC(C)c1ccccc1N | 0.0834% (inactive) | –
32 | O=C(c1ccccc1)C1CCCCC1 | 5.95% (inactive) | –
33 | CCCCCCCCCCC1CO1 (stereo not given) | -7.33% (inactive) | –
34 | CCCCCCCCCc1ccc(OCCOCCO)cc1 | -3.32% [at 42.5 µM] (inactive) | –
35 | CC(C)(C)c1ccc(OC2CCCCC2O)cc1 (stereo not given) | -6.05% (inactive) | –
36 | CN1C(C(=O)Nc2ccccn2)=C(O)c2sccc2S1(=O)=O | 20.9% [at 42.5 µM] (inactive) | –
37 | CC/C=C1/OC(=O)c2ccccc21 | -0.575% (inactive) | –
38 | CCOc1ccc2nc(N)sc2c1 | -0.865% (inactive) | –
39 | CC(=O)N(CC(O)CO)c1c(I)c(C(=O)NCCO)c(I)c(C(=O)NCC(O)CO)c1I (stereo not given) | 18.6% [at 42.5 µM] (inactive) | –
40 | CC[N+](CC)(CC)CCOC(=O)C(C1CCCC1)C1CCCC1 | -6.24% [at 42.5 µM] (inactive) | –
